Chronic BCR inh = inhibitors of chronic active B-cell receptor signaling | ABC-DLBCL IkBa-CBG/CBR reporter, luminescence ratio, 4 h | Potency, µM (highest dose often 46.1 µM), for the others: top-dose activity change, negative = inhibition, hits mostly inhibitors | actives 0.05% (n = 340,000) | AID 493014; active means well fitted inhibition curve with a large enough effect in the signal ratio, with a control signal flat, not every such curve was filed as active; inconclusive means small, poorly fitted or top-dose-only effect, or effect the other way, or a change in a side signal; the % refers to the signal ratio;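 further: plate controls were basal doxycycline-induced cells for no effect and cells given 10 µM MG132 for full effect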
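Concentration-response series (up to 46 uM) were applied to TMD8 dual-reporter cells for 4 h at 37C with doxycycline. Green/red ratio, after filter-overlap correction, defined %Activity; red signal alone was normalised to basal cells and zero luminescence.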
uPA surface inh = cell surface uPA generation inhibition. cell surface uPA generation assay, qHTS. Potency, µM (titrated, usually from 38.3 µM), without a hit: at the highest dose activity change, negative = inhibition, most hits filed as inhibitors. AID 540303. actives 0.31% (n = 330,000); active means well fitted inhibition curve with a large enough effect; inconclusive means small, poorly fitted or top-dose-only effect; inactive means no such curve, though single readings can be large or run the other way; tested in mouse RAW 264.7 cells; further: on the % scale 0 is the no-effect control and ±100 the full control effect; nearly all actives have a fitted effect of over 55% in size
Mito fusion yeast = inhibitors of mitochondrial division or activators of mitochondrial fusion; actives 0.23% (n = 320,000); AID 485298; Potency, µM (series often up to 46.1 µM), without a hit: at the highest dose growth rescue (activation), most hits filed as activators; S. cerevisiae fusion-defective mutant growth rescue, CellTiterGlo 48 h; further: % of control where 0% means no effect; nearly all actives have a fitted effect of over 45% in size
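Yeast fusion mutant, YPEG (non-fermentable carbon), compound, 48 h at 37C non-permissive; CellTiterGlo added, 10 min RT, luminescence read. Rescued growth = division inhibition.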
Gal4-VP16 FLuc = inhibits Gal4-VP16 luciferase reporter, ROR gamma counter-screen; Potency, µM (series often up to 53.6 µM), without a hit: at the highest dose activity, negative = inhibition, hits mostly inhibitors; Drosophila S2 Gal4-VP16 UAS-luciferase, luminescence, 20 h; actives 3.5% (n = 310,000);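 further: Gal4-VP16 expression switched on by copper sulfate through the metallothionein promoter; on the % scale 0 is the no-effect control and ±100 the full control effect; nearly all actives have a fitted effect of over 50% in size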
a7 integrin act = activators of alpha7 integrin expression for muscular dystrophy; alpha7betagal myoblasts, beta-gal FDG fluorescence, 48 h; actives 0.064% (n = 350,000); AID 624291; Potency, µM (series often up to 38.3 µM), for the others: at the top dose activation, usual class: activators;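 further: 100% = response of the positive control SU9516; nearly all actives have a fitted effect of over 60% in size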
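Alpha7betagal+/- myoblasts (passage 13) were plated 16-24 hr, then exposed to compounds (1:260 dilution of DMSO stock) for 48 hours at 37C. After MPER lysis, β-galactosidase reporter activity was read as FDG fluorescence (ex 480/em 540) after 30 minutes.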
RORg inh = ROR gamma (mouse) transcription inhibition. AID 2551. Potency, µM (top dose mostly 53.6 µM), without a hit: at the highest dose activity change, negative = inhibition, usual class: inhibitors. actives 5.4% (n = 310,000). P51450. Drosophila S2 Gal4-RORgamma UAS-luciferase reporter, 20 h; further: on the % scale 0 is the no-effect control and ±100 the full control effect; nearly all actives have a fitted effect of over 60% in size
Target sequence (P51450 whole entry, looked up, the tested form may be a part): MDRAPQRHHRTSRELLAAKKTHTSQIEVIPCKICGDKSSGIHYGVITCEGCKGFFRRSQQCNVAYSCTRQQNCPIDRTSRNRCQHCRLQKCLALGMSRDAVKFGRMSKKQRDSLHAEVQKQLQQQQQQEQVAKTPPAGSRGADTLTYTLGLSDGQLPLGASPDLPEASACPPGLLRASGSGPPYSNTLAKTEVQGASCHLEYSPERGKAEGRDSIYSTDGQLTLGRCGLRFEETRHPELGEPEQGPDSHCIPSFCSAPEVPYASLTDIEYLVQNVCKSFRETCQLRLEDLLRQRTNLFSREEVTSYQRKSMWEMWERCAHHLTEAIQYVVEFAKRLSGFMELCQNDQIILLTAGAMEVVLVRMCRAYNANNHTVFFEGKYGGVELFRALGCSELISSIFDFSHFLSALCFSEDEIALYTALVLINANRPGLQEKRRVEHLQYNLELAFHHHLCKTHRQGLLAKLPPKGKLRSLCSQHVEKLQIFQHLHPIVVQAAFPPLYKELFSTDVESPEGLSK
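Compounds are pin-transferred onto Drosophila Schneider cells expressing a copper-inducible Gal4–ROR gamma transactivation domain fusion. After 1 hr, copper sulfate is added to 700 uM final; luciferase is read 20 hr later.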
Active calls of the source: *; u = inconclusive; x = no result shown; ! = a repeat was not active; [ ] = dose if it differs, or a comment. Hits are enriched below; roughly 5.5% of the tested compounds scored in any of these assays. Unless noted, the call rests on the fitted dose curve; in most records, active means well fitted curve in the direction sought with a large enough effect; inconclusive means small, poorly fitted or top-dose-only effect, or another doubt; inactive means no such curve, though single readings can be large; an effect the other way counts as inactive or inconclusive. Potency means the concentration at half of the fitted maximal effect.

SMILES	Chronic BCR inh	uPA surface inh	Mito fusion yeast	Gal4-VP16 FLuc	a7 integrin act	RORg inh
COc1ccc(CN(C(=O)COc2ccccc2OC)C2CCS(=O)(=O)C2)cc1 (centres undefined)	-5%	x	x	x	x	x
CCCC[C@]12Cc3cc(C#N)ccc3C(O1)c1c(cc(C)n(Cc3ccccc3)c1=O)O2	u	x	0%[9.22 µM]	-6%[10 µM]	x	-8%[10 µM]
O=[N+]([O-])c1ccc(NN=Cc2cccc(O)c2)nc1	x	4%	x	x	12%	x
CCCNC(=O)CCc1cc(C(C)(C)C)c(O)c(C(C)(C)C)c1	u	11µM*	-17%	-11%	-16%	14%
COc1cc(C(=O)NC(=S)Nc2nccs2)cc(OC)c1OC	0%	-4%	6%	u	22%	3.2µM*
CC1=C(/C=C/C(C)=C/C=C/C(C)=C/C(=O)O)C(C)(C)CCC1	u	14%	-52%	-4%	x	5µM*!
COc1ccc(/C=N/Nc2nc(Nc3ccccc3)nc(N3CCCC3)n2)cc1[N+](=O)[O-]	u	5%	-5%	-30%	-61%	13µM*
CCCN(Cc1nnc(-c2cccs2)o1)C(=O)CN1C(=O)NC2(CCCCC2)C1=O	-4%	0%	0%	x	1%	x
COc1ccc2cc1Oc1ccc(cc1)CC1c3cc(c(OC)cc3CCN1C)Oc1c(OC)c(OC)c(OC)c3c1C(C2)N(C)CC3 (centres undefined)	x	x	x	-2%	x	0%
Cc1cnn(C(=S)NCC2CCCO2)c1 (centres undefined)	0%	3%	-2%	u	4%	14µM*
CCOc1ccc(NC(=S)Nc2cccc3ccccc23)cc1	-5%	-1%	0%	8.9µM*	-12%	7.9µM*
COc1ccc2c(c1)C(=O)[C@@H](OC(=O)NS(=O)(=O)c1ccc(F)cc1)[C@H](c1ccc(OC)c(Br)c1)O2	x	x	x	7%	x	-19%
Cc1ccc(C2N(C)c3ccccc3-c3nc4ccccc4n32)o1 (centres undefined)	2%	x	u	-16%	28%	10µM*
COCc1ccc(O)c2ncccc12	u	-8%	-2%	3.2µM*	-24%	6.3µM*
CCOc1ccccc1N1CCN(C(=O)CNC(=O)c2ccc(OC)c(OC)c2)CC1	-2%	2%	-7%	2%	0%	17%
Cc1ccc(SCCNC(=S)Nc2cc(C)cc(C)c2)cc1	15%	0%	14%	7.9µM*	18%	5µM*
S=c1[nH]nc(-c2ccc(Br)cc2)n1-c1ccc2c(c1)OCCO2	-12%	-2%	11%	-29%	19%	0.4µM*
Cc1cc(OCCCn2ccnc2)cc(C)c1Cl	-12%	x	-5%	-5%	2%[7.66 µM]	u
CC(=O)c1ccc(/C=C/c2nc3ccccc3n2C)o1	u	-9%	-5%	u	u	10µM*
CCn1c(C)nc2cc(C(=O)NNC(=S)Nc3ccccc3Cl)ccc21	u	0%	-1%	20µM*	18%	11µM*
COCC(=O)N1CCC(Oc2ccc(C(=O)N3C[C@H]4CC[C@H]3C4)cc2)CC1	-8%	-2%	-1%	-11%	1%	-12%
COc1ccccc1-c1oc2ccccc2c(=O)c1O	x	x	x	1%	x	20µM*
CCNC(=S)N1CCN(Cc2ccccc2)CC1	1%	20%	1%	2%	16%	-8%
Cc1cc(Oc2ccccc2)nc(SCC(=O)Nc2ccc(Cl)cc2Cl)n1	2%	x	1%	9%	-25%	3.5µM*
CCOC(=O)C1(Cc2cccc(OC)c2)CCCN(Cc2nccn2CC)C1 (centres undefined)	8%	3%	-2%	u	0%	3.5µM*
SMILES	Chronic BCR inh	uPA surface inh	Mito fusion yeast	Gal4-VP16 FLuc	a7 integrin act	RORg inh
O=C(COc1c(Br)cc(Br)c2cccnc12)N1CCCCC1	2%	-6%	u	u	u	10µM*
COc1cccc(C2NC(=S)NC3=C2CCc2ccccc23)c1 (centres undefined)	-2%	4%	0%	0.28µM*	-6%	-155%
O=C(Cc1ccc(NC(=O)N2CCCCc3ccccc32)cc1)NCc1ccccc1	-18%	x	x	x	x	x
Cc1cc(O)c(C(C[N+](=O)[O-])c2ccc(Cl)cc2Cl)c(=O)o1 (centres undefined)	u	x	-10%	u	-36%	16µM*
Cc1ccc(NC(=O)CC2S/C(=N/N=C/c3ccco3)NC2=O)cc1Cl (centres undefined)	19%	3%	-9%	2%[10 µM]	-6%	u
O=C(NC(=S)Nc1ccccc1C(F)(F)F)c1ccccc1F	-10%	-3%	4%	u	-1%	6.3µM*
COc1ccc(NC(=O)Cn2c(=O)oc3cc(S(=O)(=O)NC(C)C)ccc32)cc1OC	6%	x	x	x	x	x
O=C(/C=C/c1cccc([N+](=O)[O-])c1)n1cnc2ccccc21	u	-10%	-8%	-7%	-12%	11µM*
Cc1cccc(C)c1NC(=O)CCCN1C(=O)C(c2ccccc2)Oc2cccnc21 (centres undefined)	6%	-3%	13µM*	1%	0%	15%
C[C@H](NC[C@H](O)CP(=O)(O)Cc1ccccc1)c1ccc(Cl)c(Cl)c1	x	x	x	2%	x	6%
Cc1ccc(/C=c2/sc3n(c2=O)CCCN=3)o1	0%	-2%	3%	u	4%	7.1µM*
CNC(=O)N(O)C1N(/N=C/c2ccc(N(C)C)cc2)C(=S)SC1(C)C (centres undefined)	1%	-1%	2%	7%	u	10%
CCOc1c(OC(C)=O)ccc(/C=C/c2ccc3cccc(OC)c3n2)c1[N+](=O)[O-]	-12%	-6%	0%	-5%	20%	u
CCOc1ccccc1NC(=O)C(=O)N/N=C/c1cc(Br)ccc1O	u	-4%	3%	u	-2%	1.8µM*
Cc1cc([N+](=O)[O-])ccc1NC(=S)NC1CCCC1	-1%	5%	5%	-22%	4%	-4%
CCOc1cccc2cc(-c3nc(-c4ccc(Cl)cc4)c(C)s3)c(=O)oc12	-8%	x	x	x	x	x
COc1ccc(OC)c(S(=O)(=O)NCCc2csc3nc(-c4ccccc4)nn23)c1	12%	x	x	x	x	x
O=C(CCNC(=O)c1ccc(Cl)cc1)NNC(=O)c1ccc(F)cc1	3%	6%	-6%	x	-7%	x
O=C(Nc1ccc(Cl)cc1)N1CCc2ccccc2C1	-8%	4%	17%	u	28%	0.89µM*
CC(Oc1ccc(Cl)cc1C(N)=O)C(=O)N1CCc2ccccc21 (centres undefined)	u	-9%	x	x	-17%	x
Cc1cc(C)c(NC(=O)CN2C(=O)c3cccnc3Oc3ccc(C)cc32)c(C)c1	-29%	x	x	x	x	x
O=C(NC(=S)N1CCc2ccccc21)c1ccccc1Br	u	-4%	24%	0.89µM*	6%	0.1µM*
COc1cccc(NC(=S)N(CCc2ccc(OC)c(OC)c2)Cc2ccccn2)c1	u	-3%	-1%	18%	0%	u
